cytoskel mod – alters cytoskeleton assembly in HUVEC cells. HUVEC TNFa F-actin phalloidin imaging, high content. inhibition, % at 2 µM. 0.18% of 91,000 active. AID 836;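 active = inhibition above the batch mean plus 3 SD and confirmed as a hit by visual image inspection, cut at about 30% in these data, passing the limit was not always enough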
VCAM1 TNFa inh – reduces TNF alpha induced VCAM1 expression in HUVEC; HUVEC TNFa-induced VCAM-1 immunofluorescence, high-content imaging; inhibition, % at 2 µM; 0.48% of 95,000 active; AID 802;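 active = inhibition above the batch mean plus 3 SD, with images confirmed as a hit by eye, cut at about 37% in these data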;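 also: 0% = TNF-stimulated DMSO wells and 100% = unstimulated control wells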
E-sel TNF inh – TNF alpha driven E-selectin expression inhibition. AID 1246. HUVEC TNFa-induced E-selectin immunofluorescence, high content. 0.71% of 120,000 active. inhibition, % at 2 µM;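 active = inhibition above the batch mean plus 3 SD, and confirmed as a hit on visual image review, cut at about 43% in these data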;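 also: 0% = TNF-stimulated DMSO wells and 100% = unstimulated control wells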
HUVEC tox TNFa – HUVEC cytotoxicity counter-screen, TNF alpha stimulated; HUVEC TNFalpha-stimulated, Hoechst cell count, imaging; cell count reduction, % at 2 µM; 0.17% of 93,000 active;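 active = cell count reduction exceeding the screen mean by over 5 SD, scaled to untreated wells per plate, cut at about 78% in these data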;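 also: cells counted after 24 h of TNF alpha exposure following the 1 h pretreatment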
Active calls of the source: *; . = no result given. Compounds with a hit are over-represented: about 1.2% of the library has one in this group of screens.

SMILES	cytoskel mod	VCAM1 TNFa inh	E-sel TNF inh	HUVEC tox TNFa
CCCN1CCc2[nH]c(=S)[nH]c(=O)c2C1	.	.	68*	.
CC(=O)CSc1nsc(SCC(C)=O)c1C#N	1	21	-32	-25
O=C(Nc1nnc(SCc2ccccc2)s1)c1cccc([N+](=O)[O-])c1	.	.	64*	.
COc1ccc(S(=O)(=O)Nc2cccc(S(=O)(=O)N3CCCCCC3)c2)cc1	.	.	71*	.
CCOC(=O)c1sc(NC(=O)CCN2C(=O)c3cccc([N+](=O)[O-])c3C2=O)c(C(=O)OCC)c1C	-12	10	-12	-30
N#Cc1c(NCc2ccccc2)ccnc1NCc1cccnc1	38	93*	-18	.
CCc1cccc(CC)c1NC(=O)COC(=O)c1cccc(-c2ccc(OC(C)=O)cc2)c1	.	.	74*	.
COc1cc(NC(=O)Cc2nn(C)c(=O)c3ccccc23)cc(OC)c1OC	11	5	50*	-8
Cc1ccc(C(=O)NCCCn2ccnc2)cn1	30*	-5	15	-43
Cc1cc(=O)[nH]c(SCC(=O)NCc2ccco2)n1	31	10	100*	19
CC(=O)c1ccc(-c2ccc(C(=O)NC3CCCCCC3)o2)cc1	.	.	-24	.
Cc1ccc(CCNC(=O)C2CCCN(S(=O)(=O)c3c(C)noc3C)C2)cc1 (stereo unspecified)	-11	19	.	9
CC1=C(C(=O)OCCOC(C)C)C(c2cccnc2)C2=C(CCCC2=O)N1 (stereo unspecified)	79*	-10	.	-45
CCC(C(=O)OC)n1c(-c2ccccc2)nc2ccccc2c1=O (stereo unspecified)	.	.	64*	.
O=C(C1CCCO1)N1CCN(c2c3c(nc4cc(-c5ccc(F)cc5)nn24)CCC3)CC1 (stereo unspecified)	30	-1	65*	4
COc1ccc(C(=O)c2c(C(F)(F)F)oc3c2C(=O)c2ccccc2C3=O)cc1	-34	94*	-5	30
CCN1CCN(S(=O)(=O)c2cccc([N+](=O)[O-])c2)CC1	-15	4	11	-4
CCOc1ccc(S(=O)(=O)Nc2ccccn2)c2ccccc12	4	6	-5	-26
COc1ccc(C)cc1S(=O)(=O)Nc1cccc(SC)c1	-20	51*	17	6
Cc1cccc(C)c1NC(=O)CN(C)C(=O)/C=C/c1cccs1	.	.	93*	.
Cc1ccc(-n2c(C)cc(C(=O)COc3c(CO)cc(F)cc3CO)c2C)cc1C	.	.	-1	.
O=C(Nc1cccn2ncnc12)c1ccccc1	-5	-19	-33	-7
COC(=O)c1ccc(NC(=O)CSC2=NC(=O)C(c3ccccc3)C(=O)N2)cc1 (stereo unspecified)	.	.	12	.
Cc1nccn1-c1ccc(C(F)(F)F)cc1NC=O	73*	-4	3	-5
C=CCc1cccc(/C=N/NC(=O)CNc2ccccc2)c1O	-5	10	-6	-2
SMILES	cytoskel mod	VCAM1 TNFa inh	E-sel TNF inh	HUVEC tox TNFa
CNc1c([N+](=O)[O-])cnn1-c1ccc(Cl)cc1	50*	7	-36	-12
COc1cc(/C=C2/SC(=S)N(c3c(C)n(C)n(-c4ccccc4)c3=O)C2=O)ccc1O	.	.	-6	.
CCOC(=O)C1CCCN(c2cc(=O)n(C3CCCCC3)c(=O)[nH]2)C1 (stereo unspecified)	.	.	-10	.
COC(=O)c1sccc1N/N=C/c1cccc(Oc2ccccc2)c1	.	.	14	.
O=C(NC1CCCCC1)N(CCN1CCOCC1)Cc1cc2cc3c(cc2[nH]c1=O)OCCO3	33*	1	.	-45
C=CCc1cccc(/C=N/NC(=O)CCCNc2ccc(C)cc2)c1O	.	.	69*	.
CN(C)c1ccc(C(=O)c2ccc(O)cc2O)cc1	-13	22	-6	-4
O=c1c2ccccc2c(C=Nc2cccc(S(=O)(=O)NCc3ccco3)c2)c(O)n1-c1ccc(Cl)cn1	.	.	9	.
Oc1ccc(N2CCN(c3ncnc4sc5c(c34)CCC5)CC2)cc1	23	86*	.	-18
CCOc1cc2[nH]c(=O)n(CCCN3CCCC3=O)c(=O)c2cc1OCC	8	15	46*	-11
Cc1onc(C(=O)N2C(C)CCCC2C)c1[N+](=O)[O-] (stereo unspecified)	.	.	-30	.
CC(C)Oc1ccc(/C=N/NC(=O)C(CSCc2ccccc2)NC(=O)c2ccc([N+](=O)[O-])cc2)cc1 (stereo unspecified)	-9	16	96*	-36
Cc1ccsc1CN(C)Cc1nc(C2CC2)no1	.	.	-18	.
COC(=O)c1cc2nc(-c3ccc(OC)cc3)cc(C(F)(F)F)n2n1	-4	16	16	-30
CCOC(=O)N1CCc2c(sc3c2c(=O)n(Cc2ccccc2)c(=O)n3Cc2cccc(C)c2)C1	.	.	88*	.
Cc1cc(OCC(=O)OCC(=O)Nc2cc(C(F)(F)F)ccc2N2CCOCC2)ccc1Cl	.	.	10	.
COc1ccc(S(=O)(=O)n2ccc(-c3ccc(OCCN(C)c4ccccn4)cc3)n2)cc1	66*	0	29	-16
CCN(CC)c1ccc(C2C(C(=O)OCCOC(C)C)=C(C)NC3=C2C(=O)CCC3)cc1 (stereo unspecified)	.	11	.	-20
CC(C)(C)NC(=O)CSc1nsc(SCC(=O)NC(C)(C)C)c1C#N	6	72*	.	55
Cc1nnc2n(C3CCCCC3)c(=O)c3c4c(sc3n12)COC(C)(C)C4	5	65	.	94*
COC(=O)c1cccc(S(=O)(=O)N(Cc2ccco2)Cc2cc3ccc(OC)cc3[nH]c2=O)c1	-28	87*	.	61
CCN(CC)CCC(C)OC(=O)c1ccc(O)cc1O (stereo unspecified)	.	.	0	.
COc1ccc(S(=O)(=O)N(CC(=O)O)c2ccccn2)cc1	-16	10	5	-7
Cn1c(=O)[nH]c(=O)c2c1nc(N1CCCCC1)n2CCCSc1nnnn1-c1ccccc1	.	.	89*	.
CC(=O)Cn1c(N2CCC(Cc3ccccc3)CC2)nc2c1c(=O)[nH]c(=O)n2C	31*	3	.	17
SMILES	cytoskel mod	VCAM1 TNFa inh	E-sel TNF inh	HUVEC tox TNFa
Cc1[nH]c(=O)c(C(=O)/C=C/c2ccccc2F)c2c1CCCC2	12	6	-9	-6
O=C(OCc1cccc([N+](=O)[O-])c1)c1ccc2ccccc2n1	.	.	-10	.
Cc1ccc(CCNC(=O)C2CCCN(S(=O)(=O)c3c(C)noc3/C=C/N(C)C)C2)cc1 (stereo unspecified)	4	0	55*	-20
CCOC(=O)N1CCN(C(=O)C2CCN(S(=O)(=O)c3cc(OC)ccc3OC)CC2)CC1	.	.	72*	.
O=C(Nc1cccn2ncnc12)c1ccc(Cl)cc1	19	14	43*	12
CCCC(CCC)C(=O)NNc1cc(=O)c2c(=O)n(C)c(=O)n(C)c2[nH]1	-14	11	100*	6
Cc1nc(NC(=O)c2ccccc2[N+](=O)[O-])sc1C(=O)N(C)C	.	.	13	.
COc1ccccc1C(=O)Nc1nnn(C)n1	-32	53	.	78*
CC(C)Oc1cccc(C(=O)C2CCCN(Cc3cnc(N4CCOCC4)s3)C2)c1 (stereo unspecified)	.	.	-17	.
COc1cccc(-c2cc3c(=O)n(-c4ccccc4)c(=S)[nH]c3s2)c1	27	18	66*	-30
CC1=C(C#N)C(/C=N/OCc2ccc(F)cc2Cl)CC(=O)N1 (stereo unspecified)	.	.	24	.
COc1cc(S(=O)(=O)N(Cc2ccccn2)Cc2ccco2)ccc1-n1cnnn1	-10	-1	55*	-3
O=C(CN1CCN(S(=O)(=O)c2ccc(Br)cc2)CC1)N/N=C/c1cccnc1	.	.	24	.

Assay outcomes (PubChem BioAssay)
